Data as given in PubChem BioAssay AID1326 (NMMLSC, 2008).
In all, about 190,000 compounds went through this assay and about 130 (0.068%) were called active. Only a selection was taken, and actives are over-represented in it overall. A number with no mark means an inactive call. Cut-off read from the data, not from the text of the source: active = inhibition above about 40%; inactive = the rest.

molecular target: ATP-dependent translocase ABCB1 (Homo sapiens) (UniProt P08183); assay: blockers of ABCB1-mediated dye efflux – cell-based, multiplex, flow cytometry, ABCG2 counter-screen, primary screen (AID 1326); conditions: CCRF-Adr cells, JC-1 efflux, at 6.6 µM, active compounds read high;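 note: 0% = vehicle and 100% = reference inhibitor; higher value means more JC-1 retained so stronger ABCB1 efflux block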
Sequence (P08183 whole entry, looked up): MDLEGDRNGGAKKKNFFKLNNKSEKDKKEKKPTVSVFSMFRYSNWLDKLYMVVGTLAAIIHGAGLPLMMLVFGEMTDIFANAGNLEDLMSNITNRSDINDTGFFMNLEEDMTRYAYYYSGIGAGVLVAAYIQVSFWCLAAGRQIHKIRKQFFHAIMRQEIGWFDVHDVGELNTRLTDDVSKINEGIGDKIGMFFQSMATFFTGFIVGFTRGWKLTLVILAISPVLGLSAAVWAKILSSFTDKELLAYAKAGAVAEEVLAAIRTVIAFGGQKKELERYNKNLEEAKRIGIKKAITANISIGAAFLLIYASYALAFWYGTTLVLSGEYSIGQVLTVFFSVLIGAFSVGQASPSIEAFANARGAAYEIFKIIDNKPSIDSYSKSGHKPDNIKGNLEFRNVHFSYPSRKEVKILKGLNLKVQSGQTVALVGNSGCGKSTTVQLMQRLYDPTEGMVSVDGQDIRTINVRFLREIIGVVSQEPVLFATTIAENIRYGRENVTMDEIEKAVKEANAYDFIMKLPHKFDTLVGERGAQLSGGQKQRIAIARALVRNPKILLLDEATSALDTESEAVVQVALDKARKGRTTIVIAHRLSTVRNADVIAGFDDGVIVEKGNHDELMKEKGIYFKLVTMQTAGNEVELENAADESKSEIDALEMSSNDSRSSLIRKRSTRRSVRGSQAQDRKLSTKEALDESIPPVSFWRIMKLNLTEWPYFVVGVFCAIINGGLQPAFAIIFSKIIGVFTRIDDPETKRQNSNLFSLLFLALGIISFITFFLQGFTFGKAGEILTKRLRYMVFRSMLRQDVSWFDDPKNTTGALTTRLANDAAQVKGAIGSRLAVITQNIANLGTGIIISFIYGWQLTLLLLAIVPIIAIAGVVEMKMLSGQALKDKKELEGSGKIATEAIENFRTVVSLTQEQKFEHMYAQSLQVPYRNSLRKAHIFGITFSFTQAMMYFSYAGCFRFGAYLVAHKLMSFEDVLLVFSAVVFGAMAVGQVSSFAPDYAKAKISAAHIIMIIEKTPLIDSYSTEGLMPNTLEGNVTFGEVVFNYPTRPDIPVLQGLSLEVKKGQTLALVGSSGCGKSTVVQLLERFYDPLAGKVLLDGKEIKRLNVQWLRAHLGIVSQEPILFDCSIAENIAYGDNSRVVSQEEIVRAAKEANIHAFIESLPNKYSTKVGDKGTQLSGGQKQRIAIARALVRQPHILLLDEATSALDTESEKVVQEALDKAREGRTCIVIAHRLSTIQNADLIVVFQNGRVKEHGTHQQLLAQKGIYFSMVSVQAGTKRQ

Row | Structure (SMILES) | inhibition
1 | O=C1N/C(=N\N=C\c2ccco2)SC1Cc1ccc(F)cc1 (stereo not given) | -0.31%
2 | CN1CCN(C(c2cc3cc4c(cc3[nH]c2=O)OCCO4)c2nnnn2C2CCCC2)CC1 (stereo not given) | 0.88%
3 | CCCN1CNC(=S)N(CCc2ccccc2)C1 | 0.53%
4 | O=C(NNC(=S)NC(=O)c1cn(-c2ccccc2)nc1-c1ccccc1)c1ccncc1 | -0.12%
5 | CCC(C)(C)NC(=O)C(c1cccc(OC)c1OC)N(CC(C)C)C(=O)CCC(=O)Nc1cc(C)on1 (stereo not given) | 1.31%
6 | Cc1c(C(=O)c2cccc([N+](=O)[O-])c2)c2ccccn2c1CCC#N | 2.01%
7 | CC1CCCN(CC(O)COc2ccc3c(c2)OCO3)C1 (stereo not given) | 0.12%
8 | COC(=O)c1nn(-c2cccc(Cl)c2)ccc1=O | -0.18%
9 | CCc1ccc(Nc2nnc(SCC(=O)c3ccc4c(c3)NC(=O)CO4)s2)cc1 | -0.13%
10 | O=C(N/N=C/c1sc(N2CCCCC2)nc1-c1cccs1)c1cccnc1 | -0.08%
11 | Cc1ccc(C)c(NS(=O)(=O)c2ccc(OCC(=O)NCc3cccnc3)cc2)c1 | -0.02%
12 | Cc1ccc(C(=O)N/C(=C/c2cccnc2)C(=O)O)cc1 | 0.02%
13 | CCC(c1nnnn1C1CCCC1)N(Cc1cccs1)Cc1cc2cccc(C)c2[nH]c1=O (stereo not given) | 6.67%
14 | C=CCn1c(SCc2ccc(Cl)c(Cl)c2)nnc1C(CO)NC(=O)c1ccc(OC)cc1 (stereo not given) | 1.4%
15 | CSc1ncccc1C(=O)N1CCCC(CCC(=O)NCc2ccccc2F)C1 (stereo not given) | -0.56%
16 | Cc1ccccc1-c1n[nH]c(=S)n1C | -0.08%
17 | CN(c1ccccc1)S(=O)(=O)c1cc(C(=O)OCC(=O)N2CCN(C(=O)c3ccco3)CC2)ccc1Cl | 0.19%
18 | N=C1C(c2nc3ccccc3s2)=C(O)CN1NC(=O)c1ccc([N+](=O)[O-])cc1 | -0.23%
19 | Cc1nnc(SCCCCSc2nnc(C)c(=O)[nH]2)[nH]c1=O | 1.4%
20 | CC(CNC(=O)c1ccc(N)cc1)NC(=O)c1ccc(N)cc1 (stereo not given) | -0.82%

Row | Structure (SMILES) | inhibition
21 | COc1ccc(NS(=O)(=O)c2cc(NC(=O)C3CCCCC3)ccc2N2CCOCC2)cc1 | 0.89%
22 | Cc1ccc(OCC(O)CN2CCN(CC(O)COc3ccc(C)cc3Cl)CC2)c(Cl)c1 (stereo not given) | 77.3% (active)
23 | CCOC(=O)NC(=O)CSc1nnc(SCCC(=O)O)s1 | 0.52%
24 | O=C(Cc1c[nH]c2ccccc12)N/N=C/c1cccc(F)c1 | -0.1%
25 | COc1ccc(CN2CCNC(=O)C2CC(=O)N(C)Cc2ccccn2)cc1OC (stereo not given) | 0.3%
26 | CC(=O)c1ccc(NC(=O)C(C)NCc2ccc(Cl)cc2)cc1 (stereo not given) | 0.85%
27 | N#Cc1cnn2cc(CCN3CCOCC3)c(-c3ccc(F)cc3)nc12 | 1.26%
28 | COc1ccc(C2=NN(C(=O)CCC(=O)O)C(c3cccs3)C2)cc1OC (stereo not given) | 0.01%
29 | CC(=O)Cc1nsc(NC(=O)c2ccc(Cl)cc2Cl)n1 | -0.31%
30 | O=S(=O)(c1ccccc1)c1nc(-c2ccccc2F)oc1NCc1cccnc1 | 5.26%
31 | CCOc1cnc(C(=O)NNC(=O)c2ccccc2Br)o1 | -0.12%
32 | COc1ccc(/C=N/Nc2ncnc3sc4c(c23)CCCC4)cc1O | -0.22%
33 | NS(=O)(=O)c1cccc(NC(=O)CSc2nc3ccccc3n2-c2ccccc2)c1 | -1.23%
34 | CN(C)CCOc1ccc(Cl)cc1C(C)(C)C | 0.53%
35 | CN(CC(=O)Nc1ccccc1F)CC(=O)Nc1ccccc1Br | -0.22%
36 | NS(=O)(=O)c1ccc(NC(=O)/C=C/c2ccccc2Cl)cc1 | 0.51%
37 | Cc1ccc(C(NC(=O)N2CCCC2)C(Cl)(Cl)Cl)cc1F (stereo not given) | 0.9%
38 | Cc1cccc(C)c1OCC(O)CN1CCCCC1 (stereo not given) | 0.13%
39 | CCC(C)(C)NC(=O)CN(C(=O)C(=O)Nc1ccc2c(c1)OCCO2)C(C)(C)CC | 2.48%
40 | Cc1cc(C)cc(C(=O)NC(=S)Nc2ccc3[nH]c(=O)[nH]c3c2)c1 | -0.17%

Row | Structure (SMILES) | inhibition
41 | Cc1cc(C)cc(NC(=O)COC(=O)c2cc(C)oc2C)c1 | 1.39%
42 | COC(=O)c1ccc(CSc2nncn2N)cc1 | -0.7%
43 | CCOC(=O)c1ccc(NC(=S)Nc2cc(C)cc(C)n2)cc1 | 1.25%
44 | CN(C)C(=O)N1CCNCC1 | -0.13%
45 | COc1ccc(S(=O)(=O)N(C)CC(=O)N2CCCC2)cc1Cl | 1.26%
46 | COc1cc(C(=S)NCc2ccccc2)cc(Br)c1O | -0.65%
47 | CCC(=O)/C(=C(/O)c1ccccc1)c1nc2ccccc2[nH]1 | 0.14%
48 | Cc1cccc2cc(CN(Cc3ccc4c(c3)OCO4)Cc3nnnn3C3CCCC3)c(=O)[nH]c12 | 7.85%
49 | Nc1nc(CC(=O)CSc2ccc(Cl)cc2)nc(Nc2ccc(F)cc2)n1 | 0.01%
50 | NS(=O)(=O)c1ccc(CCNC(=O)c2ccc(Cl)cc2[N+](=O)[O-])cc1 | 1.3%
51 | CC(C)OCCCNC(=O)c1ccc(C2SCC(=O)N2Cc2ccco2)cc1 (stereo not given) | 1.04%
52 | CC(=O)Nc1ccccc1OC(C)C(=O)N1CCC(C)CC1 (stereo not given) | 0.05%
53 | COc1ccc(Br)cc1/C=N/Nc1ccc(Cl)c(C(=O)O)c1 | -0.4%
54 | C/C(=N/OC(=O)c1cccc(C(F)(F)F)c1)c1cnccn1 | -0.43%
55 | COC(=O)c1ccc(C(NC(=O)OCc2ccccc2)/C(C)=C/[C@@H](C)C(=O)NCc2ccc(OC)c(OC)c2)cc1 (stereo not given in full) | 9.15%
56 | CCS(=O)(=O)c1ccc(O)c(NC(=O)COc2ccc(Cl)cc2)c1 | 0.2%
57 | CCN1/C(=C\c2ccc3ccccc3[n+]2CC)Sc2cc(C)ccc21 | 19.6%
58 | C/C(=N\Nc1ncc(Cl)cc1Cl)c1cccs1 | 0.7%
59 | CN(CCOc1ccccc1)Cc1nc2cc(Cl)ccc2c(=O)[nH]1 | 0.26%
60 | COc1ccc(C2OCC3(CO2)SC(=O)NC3=O)cc1OC (stereo not given) | -0.28%
